Bioassay records as filed in PubChem BioAssay.
A selection: hits, their analogues and other compounds. The true share with any hit is near 1.2%.
RGS4-Gao reg: modulates binding of RGS4 to human Galphao; P09471; 0.33% of 220,000 active; Multiplexed bead flow cytometry; actives lie on both sides; binding response (% of control), % at 10 µM; AID 1415; in the data active = binding response below about 49% or above about 150%; inactive = in between;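 note: fluorescent Galphao activated with aluminum fluoride binding bead-coupled RGS4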
Target sequence (P09471 whole entry, looked up): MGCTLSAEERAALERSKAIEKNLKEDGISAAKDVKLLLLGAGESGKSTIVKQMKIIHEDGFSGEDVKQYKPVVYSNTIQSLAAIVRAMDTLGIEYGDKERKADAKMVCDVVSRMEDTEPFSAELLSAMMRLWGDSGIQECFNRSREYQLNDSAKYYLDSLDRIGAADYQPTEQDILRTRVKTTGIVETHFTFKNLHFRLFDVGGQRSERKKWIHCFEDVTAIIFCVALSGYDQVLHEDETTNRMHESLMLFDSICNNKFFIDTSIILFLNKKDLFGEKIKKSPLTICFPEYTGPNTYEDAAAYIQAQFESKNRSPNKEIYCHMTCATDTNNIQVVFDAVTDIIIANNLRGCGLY
RGS16-Gao: RGS16-Galphao interaction regulator (human). O15492+P09471. bead-based flow cytometry RGS16-Galphao binding, fluorescence; actives lie on both sides. binding response (% of control), % at 10 µM. 0.38% of 220,000 active. AID 1441;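 note: Galphao activated by GDP with aluminum fluoride before binding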
RGS7-Gao: modulates binding of RGS7 to human Galphao; P09471; Multiplexed bead flow cytometry; actives lie on both sides; binding response (% of control), % at 10 µM; 0.35% of 220,000 active; AID 1439; in the data active = binding response below about 49% or above about 150%; inconclusive = no clear call, values can overlap the other calls; inactive = in between;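 note: fluorescent Galphao held in activated GDP-AlF4 state binding bead-coupled RGS7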
Avidin bead fluor: avidin bead compound fluorescence profile; Avidin beads, compound fluorescence 488/530 nm, flow cytometry; active compounds read high; 0.38% of 220,000 active; AID 1775; fluorescence (KMESF) at 10 µM; in the data active = fluorescence above about 47
GSH bead fluor: GSH bead compound fluorescence profile; GSH beads flow cytometry, compound fluorescence 488/530 nm; active compounds read high; fluorescence (KMESF) at 10 µM; 0.25% of 190,000 active; AID 1776; in the data active = fluorescence above about 89;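 note: glutathione beads carrying GST-tagged Bcl family fusion proteins plus one bare bead set; values are compound well signal with DMSO vehicle wells as background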
RGS8-Gao reg: modulates binding of RGS8 to human Galphao; response (percent of control binding), % at 10 µM; AID 1423; 0.34% of 220,000 active; P09471; multiplexed bead flow cytometry; actives lie on both sides; in the data active = response below about 60% or above about 140%; inactive = in between;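 note: Galphao activated as the GDP aluminium fluoride complex binding bead-coupled RGS8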
RGS-Gao: modulates binding between human RGS4 and Galphao; 99% of 1,600 active; RGS4–Galpha-o binding response, % at 10 µM; multiplexed bead flow cytometry, RGS–Galpha-o binding; shares compounds with RGS16-Gao;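 note: fluorescently labeled Galpha-o bound to GDP with aluminium fluoride binding biotinylated RGS beads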
Avidin counter: biotin-avidin bead binding disruption counter-screen; shares compounds with RGS16-Gao; streptavidin beads, fluorescein-biotin binding, flow cytometry; inhibition, % at 10 µM; 1,700 tested, under 10 active; AID 1783;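 active = inhibition above 50%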;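 note: median green fluorescence of gated singlet beads compared with DMSO control wells; 0% = DMSO wells and 100% = complete loss of bead fluorescence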
RGS8-Gao confirm: confirmation of regulators of human RGS8-Galphao interaction. shares compounds with RGS16-Gao. binding response (% of control), % at 10 µM. bead-based flow cytometry RGS8-Galphao binding, fluorescence; actives lie on both sides. 3% of 1,700 active; in the data active = binding response below about 72% or above about 130%; inactive = in between;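 note: Galphao activated as GDP AlF4 complex before binding bead RGS8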
RGS7-Gao single: confirmation of regulators of human RGS7-Galphao interaction; bead-based flow cytometry RGS7-Galphao binding; actives lie on both sides; 7.8% of 1,700 active; AID 1837; shares compounds with RGS16-Gao; response (percent of control binding), % at 10 µM; in the data active = response below about 75% or above about 130%; inactive = in between;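 note: fluorescent Galphao activated with GDP and aluminum fluoride binding bead-coupled RGS7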
RGS16-Gao single: RGS16-Galphao interaction regulation, single point confirmation. response (% of control binding), % at 10 µM. AID 1838. bead-based flow cytometry, RGS16-Galphao binding; actives lie on both sides. 4% of 1,700 active. shares compounds with RGS16-Gao; in the data active = response below about 74% or above about 130%; inactive = in between;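 note: Galphao activated as the GDP aluminium fluoride complex binding bead-coupled RGS16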
RGS4-Gao confirm: RGS4-Galphao interaction regulation, single point confirmation; AID 1840; RGS4-Galphao binding, multiplexed bead flow cytometry; actives lie on both sides; shares compounds with RGS16-Gao; binding response (% of control), % at 10 µM; 4% of 1,700 active; in the data active = binding response below about 74% or above about 130%; inactive = in between
RGS19-Gao single: RGS19-Galphao interaction regulation, single point confirmation; shares compounds with RGS16-Gao; bead-based flow cytometry RGS19-Galphao binding; actives lie on both sides; response (percent of control binding), % at 10 µM; 5% of 1,700 active; in the data active = response below about 50% or above about 160%; inactive = in between;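 note: 100% = no compound control and 0% = blank background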
Target sequence (P09471 whole entry, looked up): as above
Target sequence (P49795 whole entry, looked up): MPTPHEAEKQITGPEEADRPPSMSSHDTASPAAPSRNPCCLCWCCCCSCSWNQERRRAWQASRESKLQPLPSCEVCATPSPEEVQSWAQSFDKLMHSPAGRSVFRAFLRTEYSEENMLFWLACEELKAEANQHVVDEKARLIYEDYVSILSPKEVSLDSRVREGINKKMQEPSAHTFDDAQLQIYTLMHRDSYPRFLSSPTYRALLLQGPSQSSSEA
* = called active by the depositor; [ ] = another dose, or the depositor's remark. Unless noted, the rule behind the calls is not given here.

`COc1cc2c(-c3ccc(O)cc3)nc3c(c(C)nn3-c3ccccc3)c2cc1OC` gave RGS4-Gao reg 200*[activator], RGS16-Gao 468, RGS7-Gao 89, Avidin bead fluor 8, GSH bead fluor 5, RGS8-Gao reg 100, Avidin counter 1, RGS8-Gao confirm 100, RGS7-Gao single 96, RGS16-Gao single 97, RGS4-Gao confirm 98 and RGS19-Gao single 102.
CN(C)[C@@H]1C(=O)C(C(=O)NCN2CCCC2)=C(O)[C@@]2(O)C(=O)C3=C(O)c4c(O)cccc4[C@@](C)(O)C3CC12 (stereo partly specified) was read as RGS4-Gao reg 21*, RGS16-Gao 8, RGS7-Gao 8.3*, Avidin bead fluor -2, GSH bead fluor 9, RGS8-Gao reg 18*, Avidin counter -2, RGS8-Gao confirm 53*, RGS7-Gao single 26*, RGS16-Gao single 54*, RGS4-Gao confirm 60* and RGS19-Gao single 35*.
COCCn1nnnc1C(C(C)C)N1CCC(Cc2ccccc2)CC1 (stereo unspecified) was read as RGS4-Gao reg 155*[activator], RGS16-Gao 151, RGS7-Gao 102, Avidin bead fluor 4, GSH bead fluor 24, RGS8-Gao reg 87, Avidin counter -1, RGS8-Gao confirm 104, RGS7-Gao single 104, RGS16-Gao single 104, RGS4-Gao confirm 101 and RGS19-Gao single 92.
Screening COc1cc(NC(=O)c2ccc(COc3ccccc3Br)o2)cc(OC)c1OC returned RGS4-Gao reg 149, RGS16-Gao 208*[activator], RGS7-Gao 126, Avidin bead fluor 77*, GSH bead fluor 30, RGS8-Gao reg 112, RGS-Gao 149*, Avidin counter 2, RGS8-Gao confirm 96, RGS7-Gao single 91, RGS16-Gao single 94, RGS4-Gao confirm 95 and RGS19-Gao single 82.
Screening C=CCn1c(COc2ccccc2)nnc1SC(C)C(=O)N/N=C/c1cc(Cl)ccc1O (stereo unspecified) returned RGS4-Gao reg 93, RGS16-Gao 92, RGS7-Gao 88, Avidin bead fluor 17, GSH bead fluor 28 and RGS8-Gao reg 90.
COc1ccc([N+](=O)[O-])cc1NC(=O)Cc1ccc(C)cc1 was read as RGS4-Gao reg 84, RGS16-Gao -0.2*, RGS7-Gao 79, Avidin bead fluor 6, GSH bead fluor 9, RGS8-Gao reg 68, RGS-Gao 84*, Avidin counter 1, RGS8-Gao confirm 102, RGS7-Gao single 100, RGS16-Gao single 99, RGS4-Gao confirm 102 and RGS19-Gao single 86.
COc1ccccc1/C=c1\sc2nc(-c3ccco3)nn2c1=O was read as GSH bead fluor 11, Avidin counter 2, RGS8-Gao confirm 97, RGS7-Gao single 89, RGS16-Gao single 94, RGS4-Gao confirm 92 and RGS19-Gao single 83.
CCOC(=O)N1CCN(C(=O)CCCn2c(=S)[nH]c3ccccc3c2=O)CC1 was read as GSH bead fluor 45, Avidin counter 0, RGS8-Gao confirm 102, RGS7-Gao single 98, RGS16-Gao single 107, RGS4-Gao confirm 103 and RGS19-Gao single 102.
O=C(Cc1nnc(NC(=O)Nc2ccc(F)cc2)s1)NCc1ccccc1 was read as RGS4-Gao reg 85, RGS16-Gao 87, RGS7-Gao inconclusive, Avidin bead fluor 8 and RGS8-Gao reg 91.
Cc1cccc(C(=O)NNC(=O)C2CCCO2)c1 (stereo unspecified) was read as RGS4-Gao reg 21*, RGS16-Gao 1.0*, RGS7-Gao 14*, Avidin bead fluor -2, GSH bead fluor 24, RGS8-Gao reg 12*, Avidin counter 1, RGS8-Gao confirm 120, RGS7-Gao single 137*[activator], RGS16-Gao single 124, RGS4-Gao confirm 132*[activator] and RGS19-Gao single 135.
For CCOc1ccc2cc(C3CC(c4ccco4)=NN3S(C)(=O)=O)c(Cl)nc2c1 (stereo unspecified) the results were RGS4-Gao reg 98, RGS16-Gao 99, RGS7-Gao inconclusive, Avidin bead fluor 6 and RGS8-Gao reg 98.
For COc1cccc(CN(C)CC(=O)Nc2c(C)cccc2C(C)C)c1 the results were RGS4-Gao reg 99, RGS16-Gao 101, RGS7-Gao 103, Avidin bead fluor 11, GSH bead fluor 11 and RGS8-Gao reg 99.
For CSc1nc2ccc(S(=O)(=O)N3CCOCC3)cc2s1 the results were RGS4-Gao reg 103, RGS16-Gao 99, RGS7-Gao 101, Avidin bead fluor 11, GSH bead fluor 30 and RGS8-Gao reg 102.
O=C(Cc1cn(Cc2cccc(Cl)c2)c2ccccc12)N1CCCCCC1 was read as RGS4-Gao reg 101, RGS16-Gao 109, RGS7-Gao 99, Avidin bead fluor 17, GSH bead fluor 3 and RGS8-Gao reg 103.
`C=CCn1c(SCC(=O)NCc2ccco2)nc2ccccc2c1=O` gave RGS4-Gao reg 96, RGS16-Gao 98, RGS7-Gao 93, Avidin bead fluor 10, GSH bead fluor 25 and RGS8-Gao reg 96.
CCCCOC(=O)C(NC(=O)c1ccccc1)=C(C)C was read as RGS4-Gao reg -36*, RGS16-Gao -33*, RGS7-Gao -16*, GSH bead fluor 33, RGS8-Gao reg 5.2*, Avidin counter -2, RGS8-Gao confirm 102, RGS7-Gao single 101, RGS16-Gao single 105, RGS4-Gao confirm 98 and RGS19-Gao single 95.
